From PubChem BioAssay (NCI) come the findings set out here.

The panel holds about 79,000 compounds, 15% with a hit somewhere; the sample as a whole holds those more often. Values without a mark were called inactive. Activity calls are given as the source filed them. Rule as the data show it: active = growth inhibition above about 70%; inactive = the rest. Where a SMILES comes first, the peptide text is derived from it. The star is where a group is joined. X7 = Clc1c(Cl)c(Cl)c(O*)c(Cl)c1Cl; Boc = CC(C)(C)OC(=O)*; OBn = c1ccc(CO*)cc1; Bn = c1ccc(C*)cc1

The nature of test [1]: NCI Yeast Anticancer Drug Screen. Data for the rad50 strain (AID 155).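 Also: 0% = growth of vehicle-only cultures of the same strain.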 Conditions: S. cerevisiae rad50 strain growth inhibition, stronger effect = higher value. In outline:
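Compounds were tested on a yeast strain with an engineered DNA damage repair alteration; the reported value is growth inhibition normalised to vehicle treatment.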

Test [2] is described as follows: NCI Yeast Anticancer Drug Screen. Data for the mec2-1 strain (AID 157). Conditions: S. cerevisiae mec2-1 strain, stronger effect = higher value. In outline:
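Readout is yeast growth inhibition, normalised to vehicle-treated controls, in the mec2-1 strain exposed to compound.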

Test [3] is described as follows: NCI Yeast Anticancer Drug Screen. Data for the sgs1 mgt1 strain (AID 161).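 Also: 0% = growth of cultures given vehicle only.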 Conditions: S. cerevisiae sgs1 mgt1 strain, stronger effect = higher value. In outline: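 Yeast cells carrying a defined DNA-repair defect were exposed to test compounds. Growth inhibition was measured relative to vehicle-treated controls.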
The nature of test [4]: NCI Yeast Anticancer Drug Screen. Data for the cln2 rad14 strain (AID 165).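 Also: 0% = growth equal to vehicle treated cultures.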 Conditions: S. cerevisiae cln2 rad14 strain, stronger effect = higher value. The method in brief:
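Relative to vehicle controls, growth inhibition of compound-treated cln2 rad14 yeast was recorded.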

Test [5] in a line: NCI Yeast Anticancer Drug Screen. Data for the bub3 strain (AID 167). The note with it: S. cerevisiae bub3 mutant strain, stronger effect = higher value. In outline: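 Growth of a checkpoint-deficient yeast mutant is measured after compound exposure. Values represent inhibition relative to vehicle.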
Test [6] is described as follows: NCI Yeast Anticancer Drug Screen. Data for the mlh1 rad18 strain (AID 175). The note with it: S. cerevisiae mlh1 rad18 strain growth inhibition, stronger effect = higher value. The method in brief:
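Test agents were incubated with a yeast strain of defined genotype (DNA damage repair defect). Inhibition of growth was derived by comparison with vehicle-exposed cultures.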

[7] abbreviates: at 5.0 µM (retest, dose inferred, filed as 0.5).
Setting [8] is: at 50.0 µM (retest, dose inferred, filed as 5.0).

On to `CNC(=O)c1cc(NC(=O)c2ccc(C(=O)Nc3cc(C(=O)NC)cc(C4=NCCN4)c3)cc2)cc(C2=NCCN2)c1`, for which the growth inhibition is 3% in test [1] (setting [7]); -3% in test [1] (setting [8]); 98.8% (active) in test [1] (at 50.0 µM); 11% in test [2] (setting [7]); 1% in test [2] (setting [8]); 99.6% (active) in test [2] (at 50.0 µM). Moreover, the growth inhibition in test [3] (setting [7]) is -6%; in test [3] (setting [8]), -3%; in test [3] (at 50.0 µM), 99.3% (active); in test [4] (setting [7]), 0%; in test [4] (setting [8]), 8%; in test [4] (at 50.0 µM), 92.8% (active). Further, the growth inhibition was 5% in test [5] (setting [7]); 1% in test [5] (setting [8]); 98.7% (active) in test [5] (at 50.0 µM); 2% in test [6] (setting [7]); -19% in test [6] (setting [8]); 98.6% (active) in test [6] (at 50.0 µM).

As to `CC(C)CC(NC(=O)C(CCC(=O)OCc1ccccc1)NC(=O)OC(C)(C)C)C(=O)NC(COCc1ccccc1)C(=O)NC(Cc1ccccc1)C(=O)Oc1c(Cl)c(Cl)c(Cl)c(Cl)c1Cl` (stereo not given) (Boc-E(OBn)LS(Bn)F-X7; configuration not given here), the growth inhibition in test [1] (setting [7]) was 39%; in test [1] (setting [8]), 58%; in test [1] (at 50.0 µM), 80.5% (active); in test [2] (setting [7]), 36%; in test [2] (setting [8]), 56%; in test [2] (at 50.0 µM), 84.8% (active). For the same compound, the growth inhibition in test [3] (setting [7]) is 38%; in test [3] (setting [8]), 80% (active); in test [3] (at 50.0 µM), 82.8% (active); in test [4] (setting [7]), 26%; in test [4] (setting [8]), 53%; in test [4] (at 50.0 µM) it was 85.3% (active). In addition, the growth inhibition in test [5] (setting [7]) is 34%; in test [5] (setting [8]) it was 84% (active); in test [5] (at 50.0 µM), 78% (active); in test [6] (setting [7]), 42%; in test [6] (setting [8]), 76% (active); in test [6] (at 50.0 µM), 79.6% (active).

As for `Nc1ccc2oc(=O)c3ccccc3c2c1`, the growth inhibition in test [1] (setting [7]) was 18%; in test [1] (setting [8]), 94% (active); in test [1] (at 50.0 µM) it was 85.3% (active); in test [2] (setting [7]) it was 7%; in test [2] (setting [8]) it was 69%; in test [2] (at 50.0 µM) it was 36.6%. For the same compound, the growth inhibition in test [3] (setting [7]) was 10%; in test [3] (setting [8]), 85% (active); in test [3] (at 50.0 µM), 48%; in test [4] (setting [7]), 8%; in test [4] (setting [8]), 30%; in test [4] (at 50.0 µM) it was 6.8%. For the same compound, the growth inhibition in test [5] (setting [7]) was -3%; in test [5] (setting [8]), 74% (active); in test [5] (at 50.0 µM) it was 33.1%; in test [6] (setting [7]), 22%; in test [6] (setting [8]) it was 94% (active); in test [6] (at 50.0 µM), 86.8% (active).

With `CC(=O)OC(OC(C)=O)c1ccc([N+](=O)[O-])o1`, the growth inhibition in test [1] (setting [7]) is -7%; in test [1] (setting [8]), -39%; in test [1] (at 50.0 µM) it was 99.4% (active); in test [2] (setting [7]), -23%; in test [2] (setting [8]) it was -22%; in test [2] (at 50.0 µM), 99% (active). Besides, the growth inhibition in test [3] (setting [7]) is -5%; in test [3] (setting [8]) it was -10%; in test [3] (at 50.0 µM), 99.3% (active); in test [4] (setting [7]) it was -3%; in test [4] (setting [8]), -23%; in test [4] (at 50.0 µM), 99.2% (active). The growth inhibition was -20% in test [5] (setting [7]); -87% in test [5] (setting [8]); 99.5% (active) in test [5] (at 50.0 µM); 5% in test [6] (setting [7]); 4% in test [6] (setting [8]); 99% (active) in test [6] (at 50.0 µM).

Regarding `CCS(=O)(=O)C(C(O)C(O)C(O)C(O)CO)S(=O)(=O)CC` (stereo not given), the growth inhibition is -3% in test [1] (setting [7]); -6% in test [1] (setting [8]); 16.2% in test [1] (at 50.0 µM); -2% in test [2] (setting [7]); -6% in test [2] (setting [8]); 8.95% in test [2] (at 50.0 µM). Besides, the growth inhibition is -2% in test [3] (setting [7]); -2% in test [3] (setting [8]); 7.25% in test [3] (at 50.0 µM); 0% in test [4] (setting [7]); -10% in test [4] (setting [8]); 43.5% in test [4] (at 50.0 µM). In addition, the growth inhibition in test [5] (setting [7]) was 0%; in test [5] (setting [8]), 4%; in test [5] (at 50.0 µM), -2%; in test [6] (setting [7]) it was -4%; in test [6] (setting [8]), -10%; in test [6] (at 50.0 µM), -7.05%.

Regarding `CC(C)(C)C(NO)C(O)N1CCCCC1` (stereo not given), the growth inhibition in test [1] (setting [7]) is -155%; in test [1] (setting [8]), -141%; in test [1] (at 50.0 µM), 20.2%; in test [2] (setting [7]) it was -53%; in test [2] (setting [8]), -52%; in test [2] (at 50.0 µM) it was 6.25%. Besides, the growth inhibition in test [3] (setting [7]) was -59%; in test [3] (setting [8]), -63%; in test [3] (at 50.0 µM), 17.1%; in test [4] (setting [7]), -63%; in test [4] (setting [8]) it was -57%; in test [4] (at 50.0 µM), 50%. Besides, the growth inhibition in test [5] (setting [7]) was -69%; in test [5] (setting [8]) it was -73%; in test [5] (at 50.0 µM), -4%; in test [6] (setting [7]), -118%; in test [6] (setting [8]) it was -105%; in test [6] (at 50.0 µM), 12.4%.

For the compound `CC(C)OP(=O)(OC(C)C)/C(=N/Nc1ccc([N+](=O)[O-])cc1)NNC(=O)c1ccccc1`, the growth inhibition in test [1] (setting [7]) was -24%; in test [1] (setting [8]) it was 61%; in test [1] (at 50.0 µM), 95.2% (active); in test [2] (setting [7]) it was -12%; in test [2] (setting [8]), 74% (active); in test [2] (at 50.0 µM), 95.7% (active). The growth inhibition in test [3] (setting [7]) is -11%; in test [3] (setting [8]), 53%; in test [3] (at 50.0 µM), 93.5% (active); in test [4] (setting [7]), -21%; in test [4] (setting [8]), 67%; in test [4] (at 50.0 µM), 87.2% (active). For the same compound, the growth inhibition in test [5] (setting [7]) is -15%; in test [5] (setting [8]), 74% (active); in test [5] (at 50.0 µM), 94.9% (active); in test [6] (setting [7]), 3%; in test [6] (setting [8]), 92% (active); in test [6] (at 50.0 µM), 94.6% (active).

On to `CCCCCNC(=O)C1C(=O)N(CCCCC)C(=O)/C1=N\N` (stereo not given), for which the growth inhibition in test [1] (setting [7]) was -1%; in test [1] (setting [8]) it was -1%; in test [1] (at 50.0 µM), -5%; in test [2] (setting [7]), -3%; in test [2] (setting [8]), 2%; in test [2] (at 50.0 µM) it was 29.8%. The growth inhibition in test [3] (setting [7]) was 2%; in test [3] (setting [8]), 3%; in test [3] (at 50.0 µM), 1.7%; in test [4] (setting [7]), 1%; in test [4] (setting [8]), -3%; in test [4] (at 50.0 µM) it was 79.7% (active). Further, the growth inhibition in test [5] (setting [7]) was 5%; in test [5] (setting [8]), -3%; in test [5] (at 50.0 µM), 30.8%; in test [6] (setting [7]), -1%; in test [6] (setting [8]), -4%; in test [6] (at 50.0 µM), -13.5%.

`Cc1ccc2c(-c3ccccc3)c3ccccc3cc2c1C`: the growth inhibition in test [1] (setting [7]) is 6%; in test [1] (setting [8]), 3%; in test [1] (at 50.0 µM), 46.1%; in test [2] (setting [7]), 13%; in test [2] (setting [8]) it was 20%; in test [2] (at 50.0 µM), 16.9%. The growth inhibition in test [3] (setting [7]) is 8%; in test [3] (setting [8]) it was 18%; in test [3] (at 50.0 µM) it was 27.6%; in test [4] (setting [7]), -4%; in test [4] (setting [8]), -11%; in test [4] (at 50.0 µM), 14.5%. Also, the growth inhibition is -5% in test [5] (setting [7]); -16% in test [5] (setting [8]); 37.6% in test [5] (at 50.0 µM); -3% in test [6] (setting [7]); 2% in test [6] (setting [8]); 53.4% in test [6] (at 50.0 µM).

Turning to `N#CC(/C=C/c1ccccc1)(NO)Nc1cccc(Cl)c1` (stereo not given), the growth inhibition in test [1] (setting [7]) was 6%; in test [1] (setting [8]), 98% (active); in test [1] (at 50.0 µM), 99.2% (active); in test [2] (setting [7]), 32%; in test [2] (setting [8]), 99% (active); in test [2] (at 50.0 µM), 99.6% (active). Besides, the growth inhibition in test [3] (setting [7]) is 39%; in test [3] (setting [8]), 99% (active); in test [3] (at 50.0 µM), 99.1% (active); in test [4] (setting [7]) it was 10%; in test [4] (setting [8]), 99% (active); in test [4] (at 50.0 µM) it was 98.8% (active). Also, the growth inhibition was 29% in test [5] (setting [7]); 99% (active) in test [5] (setting [8]); 99.5% (active) in test [5] (at 50.0 µM); 23% in test [6] (setting [7]); 99% (active) in test [6] (setting [8]); 99.5% (active) in test [6] (at 50.0 µM).
